The text below walks through data of PubChem BioAssay (NCI).

SMILES strings stand for the structures. Compounds without any hit were thinned out: in the full panel of roughly 83,000, 20% have a hit.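 Activity criterion: percent growth below 10, measured after cells in 96-well plates were exposed to a single compound concentration for 48 hours.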 Unmarked numbers belong to inactive results. Activity calls are given as the source filed them.

Experiment in all cases: NCI-60 one-dose screen, 48 h (100 = growth as untreated, 0 = no growth, -100 = all killed)
One experiment deals with SN12C renal. Particulars: 10 µM unless noted.
Another experiment relates to UO-31 renal. Particulars: 10 µM unless noted.
Another experiment relates to TK-10 renal. Conditions: 10 µM unless noted.
Another experiment deals with ACHN renal. Particulars: 10 µM unless noted.
In another experiment the test system is CAKI-1 renal. Conditions: 10 µM unless noted.
A further experiment deals with A498 renal. Conditions: 10 µM unless noted.
For another experiment, the system named is CCRF-CEM leukemia. Particulars: 10 µM unless noted.
Another experiment has as its system SR leukemia. Conditions: 10 µM unless noted.
For another experiment, the system named is RPMI-8226 leukemia. Particulars: 10 µM unless noted.
A further experiment concerns OVCAR-8 ovarian. Conditions: 10 µM unless noted.
A further experiment concerns OVCAR-5 ovarian. Particulars: 10 µM unless noted.
The next experiment concerns OVCAR-4 ovarian. Particulars: 10 µM unless noted.
The next experiment deals with SK-OV-3 ovarian. Conditions: 10 µM unless noted.
A further experiment has as its system IGROV1 ovarian. Conditions: 10 µM unless noted.
A further experiment has as its system OVCAR-3 ovarian. Particulars: 10 µM unless noted.
The test system of another experiment is HS 578T breast. Conditions: 10 µM.
The test system of another experiment is NCI/ADR-RES ovarian. Conditions: 10 µM unless noted.
For a further experiment, the system named is MOLT-4 leukemia. Conditions: 10 µM unless noted.

Take `O=C(CI)NCCNc1cccc2c(S(=O)(=O)O)cccc12`: the growth with SN12C renal was 94.7%; in the experiment with UO-31 renal it was 93.4%; with TK-10 renal, 111%; with ACHN renal it was 107%; in the experiment on CAKI-1 renal it was 109%; in the experiment on A498 renal, 92.7%. The growth with CCRF-CEM leukemia was 100%; in the experiment with SR leukemia, 90.4%; with RPMI-8226 leukemia, 101%; in the experiment on OVCAR-8 ovarian, 110%; with OVCAR-5 ovarian it was 107%; with OVCAR-4 ovarian, 110%. Further, the growth with SK-OV-3 ovarian was 106%; in the experiment with IGROV1 ovarian, 97.6%; in the experiment on OVCAR-3 ovarian it was 100%; in the experiment with HS 578T breast it was 104%; in the experiment on NCI/ADR-RES ovarian it was 106%.
`COc1cc(C2CC(c3cccc(Nc4ccnc5cc(Cl)ccc45)c3)=NN2c2ccc(Cl)cc2)cc(OC)c1OC` (centres undefined): the growth is 57.1% in the experiment with SN12C renal; 23.6% with UO-31 renal; 76.7% in the experiment with TK-10 renal; 41.5% in the experiment with ACHN renal; -1.85% (active) in the experiment on CAKI-1 renal; 64.9% with A498 renal. Also, the growth is 63.1% with CCRF-CEM leukemia; 55.9% in the experiment on SR leukemia; 47.8% in the experiment on RPMI-8226 leukemia; 55.2% in the experiment on OVCAR-8 ovarian; 80.2% in the experiment with OVCAR-5 ovarian; 115% in the experiment on OVCAR-4 ovarian. Further, the growth in the experiment on SK-OV-3 ovarian was 92.2%; with IGROV1 ovarian, 39.7%; with OVCAR-3 ovarian it was 83.3%; in the experiment on HS 578T breast, 64.8%.
In the case of `Clc1ccc(Nc2ncnc3c2sc2ncccc23)c(Cl)c1`, the growth was 20.4% in the experiment on SN12C renal; -11.7% (active) in the experiment on UO-31 renal; 59.6% in the experiment with TK-10 renal; 15.1% in the experiment on CAKI-1 renal; 26.7% in the experiment on A498 renal; 16.6% with CCRF-CEM leukemia. The growth in the experiment with MOLT-4 leukemia is 8.22% (active); in the experiment with SR leukemia, 9.78% (active); in the experiment on RPMI-8226 leukemia it was 30%; in the experiment with OVCAR-8 ovarian, 4.31% (active); with OVCAR-5 ovarian, 59.5%; with OVCAR-4 ovarian it was 84.9%. Further, the growth with SK-OV-3 ovarian is 25.5%; with IGROV1 ovarian, 70.4%; in the experiment with OVCAR-3 ovarian it was 55.5%; in the experiment with HS 578T breast, 95.8%; in the experiment on NCI/ADR-RES ovarian, 15%.
Regarding `COc1ccc2cc(-c3nc(C)c(C(C)=O)c(-c4ccc(C)cc4)n3)ccc2c1`, the growth is 95.5% with SN12C renal; 72.9% in the experiment on UO-31 renal; 93.9% in the experiment on TK-10 renal; 98.7% in the experiment on ACHN renal; 79.5% in the experiment with CAKI-1 renal; 83% in the experiment on A498 renal. The growth in the experiment with CCRF-CEM leukemia was 89.7%; in the experiment on MOLT-4 leukemia it was 106%; in the experiment with SR leukemia, 108%; in the experiment with RPMI-8226 leukemia, 86.9%; in the experiment with OVCAR-8 ovarian, 93.4%; with OVCAR-5 ovarian, 93.1%. Also, the growth in the experiment with OVCAR-4 ovarian is 92%; with SK-OV-3 ovarian it was 97.5%; with HS 578T breast it was 86%; with NCI/ADR-RES ovarian, 92.5%.
As to `Oc1ccc(Nc2ncnc3c2sc2ncccc23)cc1`, the growth in the experiment with SN12C renal was 17.1%; in the experiment on UO-31 renal, -9.84% (active); in the experiment on TK-10 renal, 59.7%; in the experiment on CAKI-1 renal, 13.1%; in the experiment with A498 renal, 8.96% (active); in the experiment on CCRF-CEM leukemia, 16%. Also, the growth in the experiment on MOLT-4 leukemia is 12.2%; in the experiment with SR leukemia, 7.62% (active); with RPMI-8226 leukemia, 31.9%; in the experiment on OVCAR-8 ovarian, 7.28% (active); in the experiment with OVCAR-5 ovarian it was 65%; with OVCAR-4 ovarian, 84.3%. Moreover, the growth in the experiment with SK-OV-3 ovarian is 30.3%; with IGROV1 ovarian, 52.3%; with OVCAR-3 ovarian, 55.8%; in the experiment with HS 578T breast, 82.7%; with NCI/ADR-RES ovarian it was 15.6%.
On to `COc1cc(C(=O)/C=C/c2cn(-c3ccccc3)nc2-c2cccc(Nc3ccnc4cc(Cl)ccc34)c2)cc(OC)c1OC`, for which the growth with SN12C renal is 90.9%; with UO-31 renal, 86.4%; in the experiment on TK-10 renal, 133%; in the experiment on ACHN renal, 108%; in the experiment with CAKI-1 renal, 103%; in the experiment on A498 renal, 99.6%. Moreover, the growth in the experiment with CCRF-CEM leukemia is 21%; with SR leukemia, 3.48% (active); with RPMI-8226 leukemia, 47.2%; in the experiment with OVCAR-8 ovarian, 78.5%; with OVCAR-4 ovarian, 127%; with SK-OV-3 ovarian, 115%. The growth in the experiment on IGROV1 ovarian is 93.2%; in the experiment on OVCAR-3 ovarian, 132%; in the experiment with HS 578T breast, 102%.
As for `O=C(Nc1ccc(Oc2ccc(Nc3nc4ccccc4s3)cc2)cc1)Nc1ccc(Cl)c(C(F)(F)F)c1`, the growth in the experiment on SN12C renal was 1.99% (active); with UO-31 renal, 14.1%; in the experiment on TK-10 renal, 12.6%; with ACHN renal, 3.09% (active); in the experiment on CAKI-1 renal it was 12.4%; with A498 renal it was -18.3% (active). Moreover, the growth in the experiment on CCRF-CEM leukemia is 5.88% (active); with MOLT-4 leukemia it was 5.65% (active); in the experiment with SR leukemia, 0.688% (active); in the experiment on RPMI-8226 leukemia it was -19.5% (active); in the experiment with OVCAR-8 ovarian, 6.28% (active); with OVCAR-4 ovarian, 17.7%. Also, the growth was 12.1% with SK-OV-3 ovarian, -3.18% (active) in the experiment on OVCAR-3 ovarian, 7.39% (active) with HS 578T breast and 5% (active) in the experiment on NCI/ADR-RES ovarian.
On to `Cc1ccc(C2CC(c3cccs3)=NN2c2ccc(S(N)(=O)=O)cc2)s1` (centres undefined), for which the growth in the experiment on SN12C renal is 98.3%; with UO-31 renal it was 75.8%; in the experiment with TK-10 renal it was 94.8%; in the experiment with ACHN renal, 91.9%; with CAKI-1 renal, 86.7%; with A498 renal it was 89.9%. Further, the growth in the experiment on CCRF-CEM leukemia is 80.6%; in the experiment with MOLT-4 leukemia, 89.2%; with SR leukemia, 82.2%; in the experiment with RPMI-8226 leukemia it was 65.3%; in the experiment with OVCAR-8 ovarian, 83.2%; in the experiment on OVCAR-5 ovarian, 101%. For the same compound, the growth was 110% with OVCAR-4 ovarian; 101% in the experiment on SK-OV-3 ovarian; 98.8% with IGROV1 ovarian; 94% in the experiment with OVCAR-3 ovarian; 84.6% in the experiment with NCI/ADR-RES ovarian.
For `COc1ccc(OC)c(Nc2nc(-c3c(C)nc4sccn34)cs2)c1`, the growth in the experiment on SN12C renal is 90.1%; with UO-31 renal, 77.8%; in the experiment on ACHN renal, 79.5%; in the experiment with CAKI-1 renal, 73.7%; in the experiment with A498 renal, 30.7%; in the experiment with CCRF-CEM leukemia, 38.1%. Further, the growth with MOLT-4 leukemia was 9.57% (active); with RPMI-8226 leukemia, 41.9%; with OVCAR-8 ovarian it was 74.5%; in the experiment with OVCAR-4 ovarian, 78%; with SK-OV-3 ovarian, 103%; in the experiment with IGROV1 ovarian, 90.8%. Further, the growth in the experiment with OVCAR-3 ovarian was 94.7%; with HS 578T breast it was 73.1%; in the experiment with NCI/ADR-RES ovarian, 77.8%.
Consider `NS(=O)(=O)c1ccc(N2N=C(c3cccs3)CC2c2ccccc2O)cc1` (centres undefined), for which the growth in the experiment with SN12C renal was 16.5%; in the experiment with UO-31 renal, 34.9%; with ACHN renal, 15.9%; with CAKI-1 renal it was 24.2%; in the experiment on A498 renal, -13.2% (active); with CCRF-CEM leukemia, 4.36% (active). The growth in the experiment on MOLT-4 leukemia is 8.13% (active); in the experiment with SR leukemia, 1.1% (active); in the experiment with RPMI-8226 leukemia, 7.41% (active); in the experiment on OVCAR-8 ovarian it was 9.96% (active); in the experiment on OVCAR-5 ovarian it was 9.55% (active); in the experiment on OVCAR-4 ovarian, 60.8%. The growth in the experiment on SK-OV-3 ovarian is 6.78% (active); with IGROV1 ovarian, 12.7%; in the experiment with OVCAR-3 ovarian, -20.6% (active); in the experiment with HS 578T breast, 17.3%; with NCI/ADR-RES ovarian, 27.3%.
On to `Cc1cc(C)c2c(n1)sc1c(Nc3ccc(Cl)cc3Cl)ncnc12`, for which the growth with SN12C renal was 13.5%; in the experiment with UO-31 renal, -8.56% (active); in the experiment with TK-10 renal it was 56.7%; in the experiment on ACHN renal it was 11.7%; with CAKI-1 renal it was 12.9%; in the experiment on CCRF-CEM leukemia, 16.1%. The growth is 11.6% in the experiment with MOLT-4 leukemia; 4.08% (active) in the experiment with SR leukemia; 28.4% in the experiment on RPMI-8226 leukemia; 3.79% (active) in the experiment with OVCAR-8 ovarian; 57.5% in the experiment on OVCAR-5 ovarian; 68% in the experiment on OVCAR-4 ovarian. Moreover, the growth with SK-OV-3 ovarian is 22.2%; in the experiment with OVCAR-3 ovarian it was 57.3%; in the experiment with HS 578T breast, 90.7%; with NCI/ADR-RES ovarian, 17.9%.
